# Assay results from publication PMC4336329 (PLoS ONE, 2015).
# The campaign covered roughly 310,000 compounds. About 14,000 (4.5%) showed an effect of 50% or more. The effect is printed as a negative number. The sample as a whole holds a higher share of strong results than the screen did.
# Molecular target: human ether-à-go-go-related gene (hERG) potassium channel (human, UniProt Q12809)
# Test: primary screen, population patch clamp on CHO cells stably expressing hERG; higher = less effect of the substance
# 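Also: peak tail current of the secondary pulse compared with the same well before compound.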
# human ether-à-go-go-related gene (hERG) potassium channel, sequence (Q12809 whole entry, looked up): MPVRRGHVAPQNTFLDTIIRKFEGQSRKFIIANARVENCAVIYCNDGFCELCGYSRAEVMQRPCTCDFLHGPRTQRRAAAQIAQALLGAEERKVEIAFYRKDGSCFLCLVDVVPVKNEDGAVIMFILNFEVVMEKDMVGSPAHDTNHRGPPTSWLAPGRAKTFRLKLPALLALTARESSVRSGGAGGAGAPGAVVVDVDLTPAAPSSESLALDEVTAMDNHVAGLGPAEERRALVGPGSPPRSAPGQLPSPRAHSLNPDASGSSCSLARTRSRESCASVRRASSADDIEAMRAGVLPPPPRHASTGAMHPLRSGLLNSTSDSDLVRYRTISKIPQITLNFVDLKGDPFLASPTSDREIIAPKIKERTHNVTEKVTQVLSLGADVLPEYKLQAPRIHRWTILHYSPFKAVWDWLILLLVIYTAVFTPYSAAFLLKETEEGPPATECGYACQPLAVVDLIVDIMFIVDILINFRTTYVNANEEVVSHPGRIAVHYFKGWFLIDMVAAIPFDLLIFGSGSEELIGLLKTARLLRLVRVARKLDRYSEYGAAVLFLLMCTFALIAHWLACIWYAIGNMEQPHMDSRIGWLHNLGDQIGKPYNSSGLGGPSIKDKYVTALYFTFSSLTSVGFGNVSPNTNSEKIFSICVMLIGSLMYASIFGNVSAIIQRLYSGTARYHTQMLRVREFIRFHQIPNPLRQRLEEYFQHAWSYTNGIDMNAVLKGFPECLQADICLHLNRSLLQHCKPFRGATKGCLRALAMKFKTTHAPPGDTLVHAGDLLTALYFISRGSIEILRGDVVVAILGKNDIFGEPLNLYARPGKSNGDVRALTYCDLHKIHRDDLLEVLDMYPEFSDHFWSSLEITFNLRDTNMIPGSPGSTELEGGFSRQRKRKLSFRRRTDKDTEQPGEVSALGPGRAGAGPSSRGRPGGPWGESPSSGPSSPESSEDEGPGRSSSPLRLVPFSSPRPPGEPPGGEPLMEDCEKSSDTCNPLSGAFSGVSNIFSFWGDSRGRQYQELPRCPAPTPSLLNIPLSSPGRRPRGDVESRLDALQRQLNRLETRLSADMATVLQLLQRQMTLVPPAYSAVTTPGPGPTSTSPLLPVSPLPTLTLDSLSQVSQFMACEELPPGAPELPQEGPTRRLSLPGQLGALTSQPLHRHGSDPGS
row,Structure (SMILES),"hERG current change (%, negative = inhibition) at 10uM"
1,Cc1cccn2c(=O)c3cc(S(=O)(=O)c4ccccc4)c(=N)n(Cc4ccco4)c3nc12,-0.654%
2,CCCCOc1ccc(C(=O)Nc2ccc(N3CCN(C)CC3)cc2)cc1,-10.2%
3,C=CCNC(=O)c1cnn(-c2ccccc2)c1-c1ccccc1,10.4%
4,CC(C)(Oc1ccc(Cl)cc1)C(=O)NCCN1C(=O)S/C(=C/c2cccnc2)C1=O,-62.9%
5,CC(=O)Nc1ccc(S(=O)(=O)N2CCC(C(=O)N[C@@H](C)C(=O)NC3CCCC3)CC2)cc1,35.3%
6,CSc1ccc(NC(=O)NCCN2CCc3ccccc3C2)cc1,-43.6%
7,CCn1c(SC)nnc1C1CCN(CC(=O)Nc2ccccc2N2CCOCC2)CC1,-31%
8,CC(C)NC(=O)[C@@H]1CSC2c3ccccc3C(=O)N21 (some centres unmarked),12.7%
9,O=C(CSc1nc2ccccc2c(=O)n1Cc1ccco1)c1ccc(F)cc1,9.22%
10,CCOC(=O)N1CCN(c2c(N3CCN(C(=O)OCC)CC3)c(=O)c2=O)CC1,-29.1%
11,Cc1ccc(-c2nnc(SCC(N)=O)nc2-c2ccc(C)cc2)cc1,-24.2%
12,CC(CCc1ccc(O)cc1)NCc1ccc(Cl)cc1Cl (centres unmarked),-63.8%
13,COc1ccc(-c2cc(C(=O)NC3CCCC3)c3ccccc3n2)cc1,-21.6%
14,O=C(NCCS(=O)(=O)N1CCN(c2cccc(Cl)c2)CC1)c1ccco1,-73.8%
15,Cc1ccc(S(=O)(=O)N2CCN(C)CC2)c2nsnc12,24.1%
16,Cc1noc(C)c1CSCC(=O)Nc1nc2ccc(Oc3ccccc3)cc2s1,-13.6%
17,NS(=O)(=O)c1ccc(CCNC(=O)Cn2c(=O)c3cccn3c3cccnc32)cc1,22.3%
18,COC(=O)c1c(C(=O)OC)c2ccccn2c1C(=O)c1ccccc1,6.74%
19,N=c1c(C(=O)NC2CCCC2)cc2c(=O)n3ccccc3nc2n1CCCN1CCOCC1,-78.2%
20,COc1ccc(CCN(C)Cc2ccc(C(=O)Nc3ccccc3)cc2)cc1OC,-67.3%
21,Cc1ccc(C)c(C(=O)Nc2nc3ccccc3[nH]2)c1,25.9%
22,COCCCn1c(=O)/c(=C\c2ccccc2OC(F)F)s/c1=C(/C#N)C(=O)NCCOC,-11.5%
23,O=C(COc1ccccc1Cl)N1CCN(c2ccc([N+](=O)[O-])c(N3CCOCC3)c2)CC1,-25.7%
24,Cc1cc(NCC2CCCO2)n2c(nc3ccccc32)c1C#N (centres unmarked),-21.2%

row,Structure (SMILES),"hERG current change (%, negative = inhibition) at 10uM"
1,Cc1c(C(=O)N(C)CCCCN2CCOCC2)oc2c(F)cccc12,4.14%
2,O=C(NC1CN2CCC1CC2)c1cccc(Cl)c1 (centres unmarked),3.72%
3,CCOc1ccccc1C1CC(=O)Nc2cc(OC)c(OC)c(OC)c21 (centres unmarked),19.6%
4,CCCCCCCCCCCCCCCC[n+]1cccc(C(=O)N(CC)CC)c1.[Br-],-69.7%
5,O=C(CN(CC(=O)N1CCOCC1)S(=O)(=O)c1ccc(Br)s1)N1CCOCC1,12.8%
6,CCOC(C(=O)OCC(O)CN(CC)CC)(c1ccccc1)c1ccccc1.Cl (centres unmarked),-5.25%
7,COc1ccc(CN2CCN(Cc3ccc(C)cc3)CC2)c(OC)c1.O=C(O)C(=O)O,-70.3%
8,COCCn1nnnc1C(CC(C)C)N1CCN(c2nc3ccccc3s2)CC1 (centres unmarked),-9.4%
9,NC(=O)C1CCN(c2oc(/C=C/c3ccc(F)cc3)nc2S(=O)(=O)c2ccccc2)CC1,5.52%
10,CCN(CC)CCn1c(NC(=O)c2ccccc2O)nc2ccccc21,-68%
11,CCN(CC)c1ccc(S(=O)(=O)N2CCOCC2)cc1NC(=O)CSC(=S)N1CCCC1,-32.2%
12,CC(C)OCCCNC(=O)c1cc(-c2cccnc2)nc2ccccc12,-21.4%
13,O=[N+]([O-])c1ccc(CN2CCOCCOCCN(Cc3ccc([N+](=O)[O-])cc3)CCOCC2)cc1,-77.8%
14,Cc1cc([N+](=O)[O-])nn1CCCC(=O)NCc1ccccc1,-5.8%
15,COc1ccc(C)cc1S(=O)(=O)N1CCCC(N2CCOCC2)C1 (centres unmarked),13.4%
16,COc1cccc(-c2ccc3nnc(SCC(=O)N4CCCC4)n3n2)c1,-17.1%
17,CCOc1nc(Nc2ccccc2)nc(OCC)n1,-21.7%
18,O=C(NCCOc1nc(N2CCCCC2)nc(N2CCOCC2)n1)Nc1ccccc1,-0.098%
19,CCCCN(C)C(=O)c1nc2ccccn2c1CN1CCN(c2cnccn2)CC1,-12.4%
20,CC(c1ccccc1)N1CC(C(=O)O)CC1=O (centres unmarked),10.7%
21,Cc1cccc(CSc2nnc(-c3ccccn3)n2N)c1,2.88%
22,O=c1[nH]c(CN2CCN(S(=O)(=O)/C=C/c3ccccc3)CC2)nc2ccccc12,-66.5%
23,O=C(CCc1ccccn1)NC1CCCc2c1cnn2-c1ccc(F)cc1F (centres unmarked),3.18%
